Assay outcomes (PubChem)
This is a sample that favours compounds with a hit; in the whole collection about 9% have one here.
ALDH1A1 inh = blocks purified human ALDH1A1 activity. Purified ALDH1A1, NADH fluorescence, propionaldehyde substrate. Potency, µM (series often up to 75.3 µM), usual class: inhibitors. 220,000 compounds, 7.3% hits. AID 1030; active = well fitted inhibition curve with a large enough effect, not every such curve was filed as active; inconclusive = small, poorly fitted or top-dose-only effect, or another doubt; inactive = no such curve, though single readings can be large or run the other way
Target sequence (P00352 whole entry, looked up): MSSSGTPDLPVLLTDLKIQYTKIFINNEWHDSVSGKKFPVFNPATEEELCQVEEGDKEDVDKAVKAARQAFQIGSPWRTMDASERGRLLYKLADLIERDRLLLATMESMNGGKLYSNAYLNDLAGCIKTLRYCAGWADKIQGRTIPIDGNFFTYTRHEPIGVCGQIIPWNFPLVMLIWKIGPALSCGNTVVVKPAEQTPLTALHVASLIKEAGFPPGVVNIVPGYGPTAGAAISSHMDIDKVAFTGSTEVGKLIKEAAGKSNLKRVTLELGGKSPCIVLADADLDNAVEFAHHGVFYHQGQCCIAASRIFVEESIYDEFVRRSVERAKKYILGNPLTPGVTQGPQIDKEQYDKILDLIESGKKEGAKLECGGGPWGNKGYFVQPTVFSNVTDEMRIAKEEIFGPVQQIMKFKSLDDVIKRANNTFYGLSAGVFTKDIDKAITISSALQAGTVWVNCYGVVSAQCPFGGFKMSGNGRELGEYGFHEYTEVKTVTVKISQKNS
LMNA splice mod = changes lamin A minigene splicing in HeLa cells | HeLa LMNA splicing GFP/RFP minigene ratio, 48 h | Potency, µM (highest dose often 46.1 µM), usual class: inhibitors | 200,000 compounds, 0.01% hits; active = well fitted inhibition curve with a large enough effect in the signal ratio, with a control signal flat, not every such curve was filed as active; inconclusive = small, poorly fitted or top-dose-only effect, or effect the other way, or a change in a side signal; the % refers to the signal ratio
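S3 HeLa stable clones carrying a lamin A-EGFP splicing minigene plus DsRed2 were seeded at 600 cells/well in Opti-MEM with 2% FBS, pin-dosed and incubated 48 h at 37°C. Acumen cytometry (488 nm) gave the GFP/RFP total-intensity ratio.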
HPGD block = HPGD (human) dehydrogenase inhibition; AID 894; Potency, µM, most hits filed as inhibitors; P15428; purified HPGD, NADH fluorescence kinetic, PGE2 substrate; 150,000 compounds, 4.3% hits; active = well fitted inhibition curve with a large enough effect, not every such curve was filed as active; inconclusive = small, poorly fitted or top-dose-only effect, or another doubt; inactive = no such curve, though single readings can be large or run the other way
Target sequence (P15428 whole entry, looked up): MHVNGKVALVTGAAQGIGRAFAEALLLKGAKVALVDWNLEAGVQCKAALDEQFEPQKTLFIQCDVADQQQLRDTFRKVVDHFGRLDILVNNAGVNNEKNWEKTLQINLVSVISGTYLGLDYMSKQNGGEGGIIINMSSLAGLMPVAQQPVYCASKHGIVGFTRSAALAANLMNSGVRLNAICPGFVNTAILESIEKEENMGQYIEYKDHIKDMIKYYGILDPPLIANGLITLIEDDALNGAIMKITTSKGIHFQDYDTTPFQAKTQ
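NADH formation kinetics: reaction with 30 uM PGE2 and 1 mM NAD+ (final), 20 nM enzyme, Tris-HCl pH 8 with Tween 20, after 15 min compound preincubation at room temperature. Fluorescence change, last versus first of five reads.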
Luc counter = Kinase-Glo luciferase inhibition (counter-screen); 200,000 compounds, 0.28% hits; Q27757; Kinase-Glo luciferase, ATP luminescence, 8 min; Potency, µM (top dose mostly 38.3 µM), hits mostly inhibitors; note: nearly all actives have a fitted effect of over 60% in size
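Luminescence was the read-out, taken after 8-minute incubation at ambient temperature. Luciferase turned over luciferin with 10 uM ATP in imidazole pH 7.2 buffer containing KCl, MgCl2, Tween 20 and BSA.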
IMPase Li inh = cell-permeable IMPase inhibitors with lithium potentiation. Potency, µM (series often up to 59.4 µM), usual class: inhibitors. AID 1457. 210,000 compounds, 0.35% hits. CHO-M1 cells, IP1 TR-FRET (IP-One), carbachol + lithium;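 note: IP1 builds up when IMPase is blocked and the TR-FRET signal falls; nearly all actives have a fitted effect of over 50% in size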
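CHO-M1, 2000 cells/well, 16–30 h culture; cpd + low Li+, 30 min 37C; lysis with d2-IP1/Eu-anti-IP1 Ab, 10 min RT; TR-FRET 665/620 ratio and 620 channel; AC50 via Hill.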
Of the large screens only hits and unclear results are named; the others gave an inactive call. Unless noted, calls come from the whole dose curve; as a rule, active = well fitted curve in the direction sought with a large enough effect; inconclusive = small, poorly fitted or top-dose-only effect, or another doubt; inactive = no such curve, though single readings can be large; an effect the other way counts as inactive or inconclusive.

CCCCSc1cnn(-c2ccccc2)c(=O)c1SCCCC	LMNA splice mod inconclusive
COc1ccc(Cl)cc1NC(=S)NCc1ccco1	HPGD block 12.6µM
Cc1[nH]nc2c1C(c1ccc(O)cc1)C1=C(CC(C)(C)CC1=O)N2 (stereo not drawn)	ALDH1A1 inh inconclusive (no result: LMNA splice mod, HPGD block)
CCCCCCCCCC(=O)NC(CN1CCOCC1)[C@H](O)c1ccccc1 (stereo partly drawn)	LMNA splice mod inconclusive
Cc1ccc(C(=O)Nc2ccc3c(c2)OCO3)cc1NC(=O)c1ccco1	ALDH1A1 inh inconclusive (no result: HPGD block)
COc1ccc([N+](=O)[O-])cc1NC(=O)Cc1noc2ccccc12	LMNA splice mod inconclusive (no result: HPGD block)
Cc1cccc(NC(=O)c2cc(NC(=O)C3CC=CCC3C(=O)O)ccc2N2CCOCC2)c1 (stereo not drawn)	ALDH1A1 inh 3.2µM
C=CCn1c(SCC(=O)c2cccs2)nc2sc(CC)cc2c1=O	ALDH1A1 inh 3.55µM, LMNA splice mod inconclusive
O=C(O)c1cccc(Cn2c(Cl)c(/C=N/NC(=O)c3cc4ccccc4cc3O)sc2=O)c1	ALDH1A1 inh 10µM (no result: LMNA splice mod, HPGD block, Luc counter, IMPase Li inh)
COc1ccc(C(=O)Oc2ccc(C(=S)N3CCOCC3)cc2)cc1	ALDH1A1 inh 7.1µM, LMNA splice mod inconclusive (no result: HPGD block)
O=C(CCN1CCc2ccccc2C1)c1ccc2c(c1)OCCO2	ALDH1A1 inh inconclusive, LMNA splice mod inconclusive, HPGD block inconclusive
S=c1[nH]nc(-c2ccc3ccccc3n2)n1-c1ccc2ncccc2c1	HPGD block 13µM
S=c1[nH]nc(-c2ccc3ccccc3n2)n1-c1ccc(Cl)cc1	ALDH1A1 inh inconclusive, HPGD block 10µM
CCOC(=O)c1nnn(-c2nonc2N)c1CN1CCCCCC1	ALDH1A1 inh 2.2µM
CO[C@@H]1c2cc(F)ccc2/C(=C\CCOC(=O)C/C=C/c2ccccc2)[C@H]1C	none (no result: LMNA splice mod)
COc1cc(C(=O)N/N=C(\C)Cc2ccccc2)cc(OC)c1OC	ALDH1A1 inh 20µM, LMNA splice mod inconclusive
O=C(NCCC1=CCCCC1)C1CCN(S(=O)(=O)c2ccc(-n3cnnn3)cc2)CC1	ALDH1A1 inh inconclusive, LMNA splice mod inconclusive
OCc1nc2ccccc2n1CC(O)Cn1ccc2ccccc21 (stereo not drawn)	ALDH1A1 inh 22.4µM, LMNA splice mod inconclusive
CC1=C(C(=O)Nc2ccccc2)C(c2cccs2)NC(=O)N1 (stereo not drawn)	none (no result: HPGD block)
CCN1CCN(c2nc3c(C)cccn3c(=O)c2/C=C(\C#N)S(=O)(=O)c2ccc(C)cc2)CC1	HPGD block inconclusive
Cc1nn(CCOc2ccccc2)c(=O)n1-c1c(F)cccc1F	none
CCC(C)Sc1nnc(CSc2nc3nc(C)cc(C)n3n2)o1 (stereo not drawn)	none
COCc1cc(C)nc2sc(C(=O)OC)c(N)c12	none
CC[C@H](/C=C/[C@@H](C)[C@H]1CC[C@H]2C3CC=C4C[C@@H](O)CC[C@]4(C)C3CC[C@]12C)C(C)C (stereo partly drawn)	none (no result: LMNA splice mod)
CC(Nc1ccccc1)c1cc(Cl)ccc1O (stereo not drawn)	none
CCC1=C2CC[C@H]3C(=O)N(c4ccccc4)C(=O)[C@H]3[C@H]2[C@@]2(C)C(=O)N(Cc3ccccc3)C(=O)N2C1=O	ALDH1A1 inh 20µM (no result: LMNA splice mod)
CC(C)=C1C2C=CC1C1C(=O)N(c3ccc4c(c3)OCO4)C(=O)C21 (stereo not drawn)	ALDH1A1 inh 3.5µM
COc1cccc(-n2ccnc2SCC(=O)Nc2nc3ccc(C)cc3s2)c1	none (no result: ALDH1A1 inh, HPGD block, Luc counter, IMPase Li inh)
O=C(CN1CCN(c2ccccn2)CC1)Nc1ccc(F)cc1	ALDH1A1 inh inconclusive
CCOC(=O)CSc1nc(NCc2ccco2)c2ccccc2n1	ALDH1A1 inh inconclusive
Cc1ccc(SCCNS(=O)(=O)c2ccc3c(c2)OCCO3)cc1	ALDH1A1 inh 1.41µM, LMNA splice mod inconclusive
COc1ccc(CNC(=O)CCSCc2ccccc2C)cc1	ALDH1A1 inh 4µM (no result: LMNA splice mod, HPGD block)
O=C(c1ccco1)N1CCN(C(c2ccc(Cl)cc2)c2nnnn2Cc2ccccc2)CC1 (stereo not drawn)	ALDH1A1 inh inconclusive
CCOC(=O)c1noc2nc(C)n(Cc3cccc(C#N)c3)c(=O)c12	none (no result: ALDH1A1 inh, HPGD block, Luc counter, IMPase Li inh)
CCc1c(C)nc2c(C)cccc2c1SCCC#N	ALDH1A1 inh 7.9µM (no result: LMNA splice mod, HPGD block)
Cc1c(C(=O)N2CCCCCC2)nnn1-c1nonc1N	ALDH1A1 inh 11µM, HPGD block 32µM
O=C1c2ccccc2S(=O)(=O)N1CC1CC(c2ccccc2)=NO1 (stereo not drawn)	ALDH1A1 inh inconclusive
O=C(/C=C/c1ccc(Cl)cc1)N(Cc1ccccc1)C1CCS(=O)(=O)C1 (stereo not drawn)	ALDH1A1 inh 13µM
O=C1/C(=C\c2ccco2)NC(=S)N1c1ccccc1	none (no result: LMNA splice mod, HPGD block)
CN1CCN(C(c2ccccn2)c2cc(Cl)c3cccnc3c2O)CC1 (stereo not drawn)	ALDH1A1 inh 10µM, LMNA splice mod inconclusive (no result: HPGD block)
O=C(CC(c1ccccc1)c1ccco1)N1CCOCC1 (stereo not drawn)	ALDH1A1 inh 40µM, HPGD block 18µM
Cc1ccc(/C=N/NC(=O)Cc2cccs2)o1	ALDH1A1 inh 13µM
COc1cccc(NC(=O)CN(C)CC(=O)Nc2ccc(C)cc2Cl)c1	ALDH1A1 inh 11.2µM (no result: HPGD block)
CC(C)CCNC(=O)c1ccc2c(SCC(=O)O)c3c(nc2c1)CCCC3	ALDH1A1 inh inconclusive, HPGD block 28µM
COC(=O)C1(Cc2ccccc2)C=C2C(=C(c3ccccc3)C(=O)C2C)CN1 (stereo not drawn)	ALDH1A1 inh 25µM, HPGD block 10µM (no result: LMNA splice mod)
Cn1c(=O)n(Cc2ccc(Br)cc2)c2ccccc21	none (no result: LMNA splice mod, HPGD block)
Cc1ccc(COc2ccsc2-c2n[nH]c(=S)n2C)cc1	ALDH1A1 inh 20µM, HPGD block inconclusive
CC(C)CCn1nnnc1CN1CCN(c2ccccc2)CC1	none (no result: LMNA splice mod, HPGD block)
COc1cccc(/C=N/NC(=O)c2csc(-n3nc(C)cc3C(F)(F)F)n2)c1	none
Cc1cc(-c2ccccc2)c(C#N)c(SCC(N)=O)n1	ALDH1A1 inh 13µM
C=CCN1C(=O)/C(=C\c2ccc(OC(=O)c3ccco3)c(OC)c2)SC1=S	ALDH1A1 inh 0.22µM (no result: LMNA splice mod, HPGD block)
COC(=O)c1ccc(N=NNc2ccc(C(=O)OC)cc2)cc1	none
COc1cccc(NC(=O)Cn2nnc(C(=O)NCc3ccc4c(c3)OCO4)c2N)c1	none (no result: ALDH1A1 inh, HPGD block, Luc counter, IMPase Li inh)
O=C1Nc2ccccc2/C1=N\N=C\C1=C(N2CCOCC2)C(=C\c2ccccc2)/CC1	ALDH1A1 inh 10µM, Luc counter inconclusive
COC(=O)N/N=C\c1cccc(OC(=O)c2cccs2)c1	none (no result: LMNA splice mod, HPGD block)
S=c1nc[nH]c2c1sc1nc(N3CCOCC3)c3c(c12)CCCC3	ALDH1A1 inh 1.4µM, LMNA splice mod inconclusive, IMPase Li inh 11µM (no result: HPGD block)
C#CCOc1ccc(Br)cc1/C=N/O	HPGD block 14µM
c1coc(C2Nc3cccc4cccc(c34)N2)c1	ALDH1A1 inh 25µM, HPGD block inconclusive
CC/C(=N/NC(=O)c1ccccc1)c1ccc(OCCN2CCOCC2)cc1	ALDH1A1 inh 10µM
CCN(CC)c1nc2c(s1)C(=O)CC(C)(C)C2	ALDH1A1 inh 12.6µM
CCOC(=O)c1ccc(NC(=O)CC2C(=O)OCCN2CC)cc1 (stereo not drawn)	ALDH1A1 inh 1.4µM (no result: HPGD block)
CC(C)(C)NC(=O)COC(=O)c1ccc(NC(=O)CC#N)cc1	none (no result: LMNA splice mod, HPGD block)
